The source made the active and inactive calls. No rule for the calls is given here.
Test: inhibition of 3D7 malaria parasite growth – strain 3D7 (AID 2306);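 also: 0% = DMSO wells and 100% = chloroquine plus artemisinin control wells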
Settings: P. falciparum 3D7 erythrocytic growth, LDH absorbance, 72 h; at 2 µM; hits give high values

Growth inhibition, active:
CN1CCN(CCCN(Cc2ccc(-c3cccc(CNCc4ccc5c(c4)OCO5)c3)cc2)C(=O)NC2CCCCC2)CC1 95%, Cc1[nH]c(C)c(-c2ccc(CCc3ccc(F)cc3F)cc2)c(=O)c1Cl 98%, Cc1cc(OCCCN2CCC(NS(=O)(=O)c3cccc(Br)c3)CC2)c2ccccc2n1 95%, CC(C)NCc1ccc(-c2cccc(NC(=O)c3cccc(C#N)c3)c2)cc1 100%, CC(C)C[C@H](NC(=O)c1cc2ccccc2s1)C(=O)N[C@H]1CCN(Cc2ccc(OCCN3CCNCC3)c3ccccc23)C1 101%, COc1ccc(OCCCCON2C(N)=NC(N)=NC2(C)C)cc1 92%, Cc1ccc(C(=O)Nc2ccc(Cl)c(N3CCN(CCc4ccccc4)CC3)c2)cc1 90%, Cc1ccc(C(C(=O)Nc2ccc(N3CCNCC3)c(Cl)c2)c2ccccc2)cc1 (configuration not stated) 97%, COc1cc(CNCCCCCCNCc2cc(OC)cc3ccccc23)c2ccccc2c1 100%, COc1cc(C(=O)N2CC[C@@H](CCN3CCC4(CC3)CN(S(C)(=O)=O)c3ccccc34)C[C@H]2Cc2ccc(Cl)c(Cl)c2)cc(OC)c1OC 101%, Cc1ccc2c(NN=CC=Cc3ccccc3)cc(C)nc2c1 92%, OCCN1CCN(Cc2ccc(-c3ccc(-c4nc5ccc(C(F)(F)F)cc5[nH]4)s3)cc2)CC1 101%, NC1=NC2(CCCCC2)N(OCCCOc2cccc3ccccc23)C(N)=N1 95%, Cc1cccc2[nH]c(-c3cccc(-c4ccc(NC(=O)Cc5ccon5)cc4)c3)nc12 87%, COc1ccc2nccc([C@@H](O)CN3CCC(NC(=O)c4cc5ccccc5[nH]4)CC3)c2c1 96%, O=C(NCCc1ccc(Cl)c(Cl)c1)C1CCCN(C(=O)c2ccc(O)c(-c3ccc(Cl)c(Cl)c3)c2)C1 (configuration not stated) 96%, CCCc1cc(Cc2cnc(N)nc2N)cc(CCC)c1OCCCCCC(=O)OCC 95%, CCCCc1ccc(-c2ccc(-c3c(C)[nH]c(C)c(Br)c3=O)cn2)cc1 98%, Cc1cc(NN=Cc2ccccn2)c2cc(C(F)(F)F)ccc2n1 102%, O=C(Nc1ccsc1)Nc1cccc(-c2cccc(-c3nc4ccc(C(F)(F)F)cc4[nH]3)c2)c1 102%, COc1cc(NC(=O)C(c2ccc(Cl)cc2)C(C)C)cc(OC)c1 (configuration not stated) 99%, CC(C)(C)C1CC(=O)C[C@@H]2C(=O)N(c3ccc(Br)cc3)C(=O)[C@H]12 (some centres not stated) 94%, COc1ccc(O)c(C(=O)c2cc(C(=O)NC3CCCCC3)c(=O)n(C3CCCCC3)c2)c1 99%, COc1ccccc1NC(=O)Nc1ccc(-c2ccc(-c3nc4c(C)cccc4[nH]3)s2)cc1 100%, COc1cc2c(C3CCN(CC4CCC(NC(=O)/C=C/c5ccc(Cl)c(Cl)c5)CC4)CC3)c[nH]c2cn1 (configuration not stated) 101%, COCC(C)n1c(SCC(=O)Nc2cc(C(F)(F)F)ccc2Cl)nc2ccccc2c1=O (configuration not stated) 97%, COc1ccc(-n2cc(CNCCCn3ccnc3)c(-c3cccc(F)c3)n2)cc1 98%, COc1cc(Cc2cnc(N)nc2N)cc(OCCCCC2SC(=O)NC2=O)c1OC (configuration not stated) 94%, COc1ccc2nccc([C@@H](O)CN3CCC(NCc4nc5cc(F)ccc5o4)CC3)c2c1 102%, N=C(N)c1cc(Br)cc(NC(=O)Nc2cc(Br)cc(C(=N)N)c2)c1 93%, CS(=O)(=O)c1ccc(CNCc2ccc(-c3cccc(-c4nc5ccc(F)cc5[nH]4)c3)cc2)cc1 102%, CC(C)(C)c1ccc(NC(=O)c2cccc(CN3CCN(Cc4cccc(O)c4)CC3)c2)cc1 92%, COc1cc(C(=O)NC2CCN(Cc3ccccc3)CC2)ccc1-c1cc2cc(Cl)c(Cl)cc2[nH]1 102%, COc1cc(NC(=O)c2sc(-c3ccc(Cl)cc3)cc2NC(=O)CN2CCCC2)ccc1OCCN1CCCC1 86%, O=[N+]([O-])c1ccc(Nc2nc(NN=Cc3ccc(-c4ccc([N+](=O)[O-])cc4)o3)nc(Nc3ccccc3)n2)cc1 101%, CN1CCN(CCCN(Cc2ccc(-c3cccc(CNC4CCCC4)c3)cc2)C(=O)/C=C/c2ccccc2)CC1 100%, CC(C)(C)c1ccc(CN2CCCCC(NC(=O)c3cc(-c4cccc(Cl)c4)cs3)C2)cc1 (configuration not stated) 96%

Source: PubChem BioAssay
